Reference: PubChem BioAssay (NCATS)
Inconclusive results are not listed. Entries that show only a call come without a potency. The source made the active and inactive calls. Unless noted, calls follow the shape of the dose curve; as a rule, active = well fitted curve in either direction with a large enough effect (not every such curve was filed as active); inconclusive = small, poorly fitted or top-dose-only effect, or another doubt; inactive = flat fitted curve, though single readings scatter.

Experiments:
[1] = test system: HIV-1 nucleocapsid protein NCp7 (binding to TG oligonucleotide); test: HIV Nucleocapsid (AID 346; call rule not given here;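 also: potency is read from the fitted curve at half-maximal effect; potency is for inhibitors that block NC binding and lower polarization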); conditions: HIV-1 NC / fluorescein-TGTGTGTG probe, fluorescence polarization
Outline: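 10 nM TG4xF probe with 100 nM nucleocapsid protein in high-salt Hepes pH 7.5 (250mM NaCl) containing 1uM ZnCl2 and reducing agents. Compound inhibition of binding was read as fluorescein polarization after 1 hr at room temperature.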

[2] = AP1 Signaling Pathway (AID 357); conditions: ME-180 AP-1-bla reporter, EGF-induced, beta-lactamase ratio, 5 h; series mostly up to 17.2 µM
Outline: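 ME-180 cells with beta-lactamase reporter under AP-1 response element, stimulated with EC50 EGF; compounds tested in titration series, 5 h at 37 °C. CCF4 substrate added 2.5 h at room temperature; 460/530 nm emission ratio gave %activity and AC50.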

[3] = biological target: Cytochrome P450 1A2 (Homo sapiens) (UniProt P05177); test: p450-cyp1a2 (AID 410; calls by dose curve; also: potency is read from the fitted curve at half-maximal effect); conditions: recombinant CYP1A2, luciferin-ME demethylation, luminescence; series mostly up to 25.6 µM
Chain of Cytochrome P450 1A2 (Homo sapiens) (P05177 whole entry, looked up): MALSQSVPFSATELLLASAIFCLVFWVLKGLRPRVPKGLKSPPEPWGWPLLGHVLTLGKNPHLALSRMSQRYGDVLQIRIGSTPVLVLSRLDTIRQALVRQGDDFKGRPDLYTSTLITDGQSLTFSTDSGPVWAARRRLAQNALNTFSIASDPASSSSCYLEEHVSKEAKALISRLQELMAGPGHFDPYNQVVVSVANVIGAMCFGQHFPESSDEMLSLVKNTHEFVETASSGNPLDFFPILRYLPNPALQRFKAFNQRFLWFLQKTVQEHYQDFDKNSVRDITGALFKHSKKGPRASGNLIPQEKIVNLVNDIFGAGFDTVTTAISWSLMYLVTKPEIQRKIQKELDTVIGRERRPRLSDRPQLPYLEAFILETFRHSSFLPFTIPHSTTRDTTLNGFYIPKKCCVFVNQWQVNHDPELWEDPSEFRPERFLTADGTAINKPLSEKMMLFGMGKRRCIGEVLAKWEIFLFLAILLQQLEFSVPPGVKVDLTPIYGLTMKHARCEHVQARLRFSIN
Outline: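 20nM CYP1A2 with 100uM Luciferin-ME (at Km) in 100mM KPO4; compound preincubated 10 min, NADPH regeneration added, 60 min at room temperature. Luciferin quantified by luminescence after detection reagent; normalized to 57 uM furafylline.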

[4] = Stat Signaling Pathway (AID 446); conditions: ME-180 SIE beta-lactamase reporter, IL-6 stimulated, 5 h; series mostly up to 17.2 µM;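 also: ME-180 cervical cancer cells given 40 pM IL-6 alongside compound; SIE-controlled beta-lactamase reporter measured as 460/530 nm FRET emission ratio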
Outline: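 Screening format detects activators and inhibitors alike: ME-180 SIE-bla cells stimulated at 40 pM IL-6 for 5 hrs with compound, then dual-emission beta-lactamase read at 405 nm excitation.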

[5] = biological target: Mitogen-activated protein kinase 10 (Mus musculus) (UniProt Q61831); test: JNK3 AlphaScreen Assay (AID 530); conditions: JNK3 lysate, c-Jun phosphorylation; series mostly up to 57.1 µM;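 also: kinase came from lysate of stimulated human HepG2 cells; signal reports phosphorylation of biotinylated GST-cJun 1-79 at Ser73 with 10 µM ATP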
Outline: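 Pre-activated (IL-1β/TNFα) JNK3 in HepG2 lysates phosphorylates biotin-GST-cJun(1-79), 10 uM ATP; anti-phospho-cJun(Ser73) AlphaScreen read at room temperature, pH 7.6 Tris buffer. Compounds pre-incubated 15 min as titrations.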

[6] = biological target: 3',5'-cyclic-AMP phosphodiesterase 4B (Homo sapiens) (UniProt Q07343); test: qHTS Assay for Inhibitors of PDE-IV (AID 607; active = well fitted activation curve with a large enough effect in the main read-out, with a control signal flat, not every such curve was filed as active); conditions: HEK293 ACTOne CNG channel cells, membrane potential fluorescence; series mostly up to 22.9 µM
Chain of 3',5'-cyclic-AMP phosphodiesterase 4B (Homo sapiens) (Q07343 whole entry, looked up): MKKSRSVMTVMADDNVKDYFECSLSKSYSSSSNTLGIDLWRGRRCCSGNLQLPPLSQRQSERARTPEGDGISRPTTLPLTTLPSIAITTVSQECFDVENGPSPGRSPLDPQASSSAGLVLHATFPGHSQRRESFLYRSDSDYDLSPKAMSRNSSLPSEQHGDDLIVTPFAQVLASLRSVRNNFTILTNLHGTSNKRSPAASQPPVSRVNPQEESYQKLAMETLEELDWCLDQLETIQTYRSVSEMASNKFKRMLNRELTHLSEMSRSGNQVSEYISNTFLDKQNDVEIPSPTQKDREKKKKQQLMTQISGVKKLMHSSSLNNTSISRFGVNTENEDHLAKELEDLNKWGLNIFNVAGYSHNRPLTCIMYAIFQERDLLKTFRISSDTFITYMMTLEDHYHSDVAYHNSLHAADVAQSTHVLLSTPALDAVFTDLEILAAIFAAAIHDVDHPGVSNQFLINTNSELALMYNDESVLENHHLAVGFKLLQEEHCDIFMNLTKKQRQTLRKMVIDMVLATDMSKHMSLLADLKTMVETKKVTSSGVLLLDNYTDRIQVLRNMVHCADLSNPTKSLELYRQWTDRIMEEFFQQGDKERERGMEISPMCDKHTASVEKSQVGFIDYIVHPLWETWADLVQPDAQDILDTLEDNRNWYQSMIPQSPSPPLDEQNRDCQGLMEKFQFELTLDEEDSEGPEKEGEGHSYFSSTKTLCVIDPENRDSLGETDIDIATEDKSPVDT
Outline: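 The readout is membrane depolarisation from a cAMP-sensing CNG channel, detected with a potential dye at ex 535/em 590. Cells were HEK293-derived (endogenous PDE-IV) at 1000 cells/well, titrated up to 22.9 uM final.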

[7] = biological target: Cytochrome P450 3A4 (Homo sapiens) (UniProt P08684); test: qHTS Assay for Activators of Cytochrome P450 3A4 (AID 885; active = well fitted curve in the direction sought with a large enough effect; an effect the other way counts as inactive or inconclusive; also: nearly all actives have a fitted effect of over 65% in size); conditions: recombinant CYP3A4, Luciferin-PPXE luminescence, 60 min; series mostly up to 57.1 µM
Chain of Cytochrome P450 3A4 (Homo sapiens) (P08684 whole entry, looked up): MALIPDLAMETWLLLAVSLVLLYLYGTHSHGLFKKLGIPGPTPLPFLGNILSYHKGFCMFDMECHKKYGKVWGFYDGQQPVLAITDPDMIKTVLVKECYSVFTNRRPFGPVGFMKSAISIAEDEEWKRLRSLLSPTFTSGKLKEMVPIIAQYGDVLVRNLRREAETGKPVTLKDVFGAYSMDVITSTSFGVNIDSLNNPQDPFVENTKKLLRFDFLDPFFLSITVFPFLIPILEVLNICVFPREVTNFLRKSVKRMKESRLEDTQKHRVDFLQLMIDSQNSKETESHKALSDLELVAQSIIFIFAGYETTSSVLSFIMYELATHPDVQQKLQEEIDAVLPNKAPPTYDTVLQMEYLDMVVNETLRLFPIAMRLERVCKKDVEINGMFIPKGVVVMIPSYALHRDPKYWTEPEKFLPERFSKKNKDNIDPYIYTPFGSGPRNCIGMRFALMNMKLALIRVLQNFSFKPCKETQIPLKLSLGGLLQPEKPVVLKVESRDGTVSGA
Outline: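 Steps: enzyme/substrate mix dispensed; compound added, 10 min RT; NADPH regeneration solution added, 60 min RT; luciferin detection buffer stops reaction; 20 min later luminescence measured.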

[8] = qHTS Assay for Lipid Storage Modulators (AID 1519; calls by dose curve); conditions: Drosophila S3 cells, BODIPY lipid droplet/cell ratio, laser cytometry, cells loaded with oleic acid; for activity change, negative = inhibition: at 57.5 µM (top of the series)
Outline: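 Cells seeded at 5,000 per well were treated with compounds over a concentration series and loaded with oleic acid (400 uM, as added). Lipid droplet fluorescence (488 nm excitation, 500-530 nm channel) was read by laser-scanning cytometry and normalized to 20 uM Triacsin C.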

[9] = Primary qHTS for small molecule stabilizers of the endoplasmic reticulum resident proteome: Secreted ER Calcium Modulated Protein (SERCaMP) assay (AID 1508630; active = well fitted curve in the direction sought with a large enough effect; an effect the other way counts as inactive or inconclusive); conditions: SH-SY5Y GLuc-SERCaMP (Gaussia luciferase released on ER calcium loss) secretion, thapsigargin, luminescence; series mostly up to 38.4 µM
Outline: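 GLuc-SERCaMP-expressing SH-SY5Y cells, pretreated 16 h with compound, are challenged with thapsigargin to empty ER calcium stores; after 4 h, coelenterazine is added directly to the medium and luminescence is imaged.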

[10] = biological target: Glucocorticoid receptor (Homo sapiens) (UniProt P04150); test: GR-EFC Redistribution (AID 451; calls by dose curve; also: potency is read from the fitted curve at half-maximal effect); conditions: CHO-K1 GR-EFC translocation, beta-gal luminescence, 2 h
Chain of Glucocorticoid receptor (Homo sapiens) (P04150 whole entry, looked up, the tested form may be a part): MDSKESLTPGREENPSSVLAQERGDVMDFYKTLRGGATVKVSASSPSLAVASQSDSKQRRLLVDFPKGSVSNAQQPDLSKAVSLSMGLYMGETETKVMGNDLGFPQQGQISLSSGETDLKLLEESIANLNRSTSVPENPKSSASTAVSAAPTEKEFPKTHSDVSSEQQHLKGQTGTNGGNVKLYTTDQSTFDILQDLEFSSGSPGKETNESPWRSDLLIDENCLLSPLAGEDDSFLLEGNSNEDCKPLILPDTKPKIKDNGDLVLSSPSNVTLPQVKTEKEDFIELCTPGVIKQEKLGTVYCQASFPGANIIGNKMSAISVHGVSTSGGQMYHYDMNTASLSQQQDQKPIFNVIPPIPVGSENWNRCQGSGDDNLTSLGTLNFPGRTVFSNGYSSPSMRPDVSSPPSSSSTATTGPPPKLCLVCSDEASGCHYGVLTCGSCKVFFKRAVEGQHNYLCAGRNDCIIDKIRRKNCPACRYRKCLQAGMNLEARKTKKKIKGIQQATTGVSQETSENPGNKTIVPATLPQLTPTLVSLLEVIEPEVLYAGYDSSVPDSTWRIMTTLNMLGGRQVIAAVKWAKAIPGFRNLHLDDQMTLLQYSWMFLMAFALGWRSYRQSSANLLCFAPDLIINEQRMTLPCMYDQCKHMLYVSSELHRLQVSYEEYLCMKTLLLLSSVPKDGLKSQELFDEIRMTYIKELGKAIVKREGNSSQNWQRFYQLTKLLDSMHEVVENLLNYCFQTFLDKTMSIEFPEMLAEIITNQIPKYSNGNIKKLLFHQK
Outline: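 CHO-K1 cells expressing nuclear EA and GR-ED fragments of b-gal; compounds titrated up to 46 uM final, 2 h at 37 C. GR nuclear translocation read as complemented b-gal luminescence after 1 h RT detection.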

[11] = NFAT Signaling Pathway (AID 444); conditions: Jurkat NFAT-bla M1, carbachol, beta-lactamase ratio, 5 h; at 7.69 µM (top of the series);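 also: carbachol stimulus at about its EC50 of 1 µM final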
Outline: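 Jurkat cells with NFAT-driven β-lactamase reporter and co-expressed M1 receptor, stimulated with carbachol (final 1 uM, ~EC50), compound titration, 5 h at 37 °C. CCF4 loaded 1 h at RT; 460/530 nm ratio gave %activity and AC50.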

[12] = biological target: Lysosomal acid glucosylceramidase (Homo sapiens) (UniProt P04062); test: Glucocerebrosidase-p2 (AID 348; in the data active = potency below about 10 µM; also: potency is read from the fitted curve at half-maximal effect); conditions: purified GBA, blue fluorogenic substrate, 40 min
Chain of Lysosomal acid glucosylceramidase (Homo sapiens) (P04062 whole entry, looked up): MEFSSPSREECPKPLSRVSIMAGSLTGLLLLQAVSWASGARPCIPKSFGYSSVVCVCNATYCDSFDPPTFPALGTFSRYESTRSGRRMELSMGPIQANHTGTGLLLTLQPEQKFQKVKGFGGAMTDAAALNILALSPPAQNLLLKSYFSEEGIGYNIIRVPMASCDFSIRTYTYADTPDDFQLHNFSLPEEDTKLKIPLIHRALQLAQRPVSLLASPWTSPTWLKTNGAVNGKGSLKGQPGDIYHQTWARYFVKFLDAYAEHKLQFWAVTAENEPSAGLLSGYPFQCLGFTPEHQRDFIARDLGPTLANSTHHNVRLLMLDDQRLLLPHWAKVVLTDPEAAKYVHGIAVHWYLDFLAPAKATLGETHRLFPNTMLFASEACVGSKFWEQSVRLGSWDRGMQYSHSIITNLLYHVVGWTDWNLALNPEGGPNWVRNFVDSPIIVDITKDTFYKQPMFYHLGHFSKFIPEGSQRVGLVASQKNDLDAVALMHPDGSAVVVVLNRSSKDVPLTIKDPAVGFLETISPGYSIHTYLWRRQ
Outline: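 Compounds titrated from 0.6 nM upwards against 0.2 nM enzyme in pH 5.9 citric acid/KH2PO4, taurocholate, tween-20; blue fluorogenic substrate 80 uM, 40 min room temperature, stopped and read Ex 365/Em 440 for AC50.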

[13] = qHTS Assay for Identification of Small Molecule Agonists for Hypoxia Response Element Signaling Pathway (AID 914; active = well fitted activation curve with a large enough effect in the signal ratio, with a control signal flat, not every such curve was filed as active; the % refers to the signal ratio); conditions: ME-180 (cervical carcinoma) HRE-bla reporter, beta-lactamase ratio, CoCl2, 17 h; activation: stronger effect = higher value
Outline: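 Read-out: CCF4 FRET ratio of 460nm to 530nm emission (excitation 405nm) after 2.5 hours at room temperature, taken from HRE-bla ME-180 cells that had been exposed to compound and EC50 CoCl2 for 17 hours.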

[14] = measured here: cell count channel max response
[15] = measured here: lipid channel max response

SMILES | Potency [1] | outcome [2] | Potency [3] | outcome [4] | outcome [5] | Potency [6] | Potency [7] | activity change, negative = inhibition [8] | max response [8, 14] | max response [8, 15] | outcome [9] | Potency [10] | activity change, negative = inhibition [11] | Potency [12] | activation [13]
N#Cc1ccc(CN2CCCC3(CCN(C(=O)Oc4ccccc4)CC3)C2)cc1 | > 20 µM (inactive) | inactive | inactive | inactive | inactive | inactive | inactive | 1.3% (inactive) | 11.6% | 16.3% | inactive | – | – | – | –
c1ccc(CN2CCCC3(CCNCC3)C2)cc1 | > 20 µM (inactive) | inactive | – | inactive | inactive | inactive | – | 2.49% (inactive) | 3.6% | 7.81% | inactive | > 46 µM (inactive) | – | – | –
O=C(Nc1cccc(F)c1)N1CC[C@@]2(CCCN(C(=O)Oc3ccccc3)C2)C1 | > 20 µM (inactive) | inactive | 15.8 µM (active) | inactive | inactive | – | inactive | 7.1% (inactive) | 6.61% | 19.8% | inactive | > 46 µM (inactive) | -6.58% (inactive) | – | –
c1cnc(N2CCCC3(CCNCC3)C2)nc1 | – | inactive | – | inactive | inactive | inactive | – | 7.13% (inactive) | 9.32% | 19.3% | inactive | > 46 µM (inactive) | -26.8% (inactive) | > 11.4 µM (inactive) | 6.96% (inactive)
Cc1noc(C)c1C(=O)N1CCC2(CCCN(CC(C)C)C2)CC1 | > 4 µM (inactive) | inactive | inactive | inactive | inactive | inactive | – | 1.67% (inactive) | -5.22% | -1.22% | inactive | > 46 µM (inactive) | – | – | –
c1cc(CN2CC3(CCNCC3)C2)ccn1 | – | inactive | inactive | inactive | inactive | inactive | – | 2.64% (inactive) | 6.79% | 9.29% | inactive | > 46 µM (inactive) | – | – | –
CN1CC[C@@]2(CCCN(C(=O)Oc3ccccc3)C2)C1 | – | inactive | inactive | inactive | inactive | inactive | inactive | 2.41% (inactive) | 16.8% | 22% | inactive | > 46 µM (inactive) | 0.664% (inactive) | > 11.4 µM (inactive) | –
